Active and inactive are the calls of the source.
Assays:
[1] = tested on: Plasmodium falciparum Sir2 (PF13_0152, Sir2A); assay: pfSir2 binders on small-molecule microarrays, primary screen, biochemical, small-molecule microarray, 635 nm fluorescence (AID 1098); conditions: small-molecule microarray binding, fluorescence 635 nm; higher = more signal;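 further: score merges spot fluorescence intensity with its signal-to-noise ratio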
[2] = small-molecule microarray binders of probe aDKK1, primary screen, biochemical, biotinylated probe, 635/667 nm fluorescence (AID 1099); conditions: higher = more signal;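 further: score merges 667nm spot fluorescence with signal to noise across triplicate slides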
[3] = small-molecule microarray binders of probe aCHRDL2, primary screen, biochemical, biotinylated probe, 635/667 nm fluorescence (AID 1100); conditions: higher = more signal
[4] = splicing luciferase reporter signal modulators, primary screen, spliceosome inhibition project, cell-based, HEK293, splice +/- reporter (AID 1101); conditions: luminescence, 24 h, higher = more signal, called active from +8 up or from −8 down;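 further: HEK293 cells carrying a splicing-competent luciferase reporter gene; test concentration not given here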
[5] = biological target: Fibroblast growth factor 10 (Homo sapiens) (UniProt O15520); assay: FGF10 binders on small-molecule microarrays, primary screen, biochemical, small-molecule microarray, 635 nm fluorescence (AID 1102); conditions: FGF10 binding, fluorescence 635 nm, higher = more signal
[6] = tested on: glycogen synthase kinase-3 (GSK3A per assay name; protocol says GSK3B); assay: GSK3 binders on small-molecule microarrays, primary screen, biochemical, small-molecule microarray, 635 nm fluorescence, GSK3A (AID 1103); conditions: small-molecule microarray binding, fluorescence 635 nm; higher = more signal; further: the record names both GSK3A and GSK3B
[7] = biological target: Epidermal growth factor receptor (Homo sapiens) (UniProt P00533); assay: EGFR binders on small-molecule microarrays, primary screen, biochemical, small-molecule microarray, 635 nm fluorescence (AID 1104); conditions: EGFR binding, higher = more signal;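 further: score merges 667 nm emission intensity with spot signal to noise over triplicate slides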
[8] = biological target: Follistatin-related protein 3 (Homo sapiens) (UniProt O95633); assay: FSTL3 binders on small-molecule microarrays, primary screen, biochemical, small-molecule microarray, 635 nm fluorescence (AID 1105); conditions: FSTL3 binding, higher = more signal;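 further: score merges emission near 667 nm and signal to noise per printed spot across three slides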
[9] = biological target: Dickkopf-related protein 1 (Homo sapiens) (UniProt O94907); assay: DKK1 binders on small-molecule microarrays, primary screen, biochemical, small-molecule microarray, 635 nm fluorescence scan (AID 1106); conditions: DKK1 binding, higher = more signal;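 further: score merges emission near 667 nm with signal to noise over three replicate slides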
[10] = tested on: Inhibin beta A chain (activin A); assay: INHBA (activin A) binders on microarrays, primary screen, biochemical, small-molecule microarray, 635 nm fluorescence scan (AID 1107); conditions: small-molecule microarray binding, higher = more signal;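 further: mouse activin A protein probed at 4.33 µg/mL on printed slides; score merges bound-protein fluorescence near 667 nm with spot signal-to-noise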
[11] = tested on: Human papillomavirus type 1a protein E7 (residues 44-93); assay: HPV1a E7 fragment binders on microarrays, primary screen, biochemical, small-molecule microarray, residues 44-93, 635 nm fluorescence (AID 1108); conditions: small-molecule microarray binding, fluorescence 635 nm; higher = more signal;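 further: E7 fragment applied at 1 µg/mL in TBST for 1 h at 4 C; score combines spot fluorescence with its signal to noise ratio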
[12] = modulators of HCV replicon luciferase signal, primary screen, HCV replication inhibitor project, Huh7 cells, luciferase reporter (AID 1109); conditions: 48 h, higher = more signal;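 further: huh7 hepatoma cells harbouring a luciferase neomycin HCV replicon reporter; luciferase luminescence as measure of HCV replicon replication; test concentration not given here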
[13] = biological target: Left-right determination factor 2 (Homo sapiens) (UniProt O00292); assay: LEFTY2 binders on small-molecule microarrays, primary screen, biochemical, small-molecule microarray, 635 nm fluorescence scan (AID 1110); conditions: LEFTY2 binding, higher = more signal
[14] = biological target: Calmodulin-1 (Homo sapiens) (UniProt P0DP23); assay: CALM1 binders on microarrays, EGTA buffer, profiling panel, biochemical, small-molecule microarray, Cy5-labelled CALM1 (AID 1111); conditions: Cy5-CALM1 binding fluorescence, higher = more signal;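 further: labelled calmodulin applied in Tris saline Tween buffer holding calcium plus EGTA and DTT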
[15] = biological target: Calmodulin-1 (Homo sapiens) (UniProt P0DP23); assay: calcium-bound CALM1 binders on microarrays, profiling panel, artefact control for SMM control-protein annotation, biochemical, small-molecule microarray, Cy5-labelled CALM1, plus calcium (AID 1112); conditions: Cy5-CALM1 binding fluorescence, higher = more signal;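 further: score merges spot fluorescence with signal to noise from triplicate slides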
[16] = small-molecule microarray binders of probe aWnt5a, primary screen, biochemical, biotinylated probe, 635/667 nm fluorescence (AID 1113); conditions: higher = more signal;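 further: score merges 667 nm fluorescence intensity with signal-to-noise per printed feature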
[17] = small-molecule microarray binders of probe aShh, primary screen, biochemical, biotinylated probe, 635/667 nm fluorescence (AID 1114); conditions: higher = more signal;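 further: probe is biotin-labelled aShh protein from a stem cell growth factor screen; measures binding of labelled protein to compounds printed on the slide; score merges feature fluorescence at 667 nm with signal-to-noise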
[18] = small-molecule microarray binders of probe aNog, primary screen, biochemical, biotinylated probe, 635/667 nm fluorescence (AID 1115); conditions: higher = more signal;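 further: probe is biotinylated aNog protein used at 0.15 µg/mL for 1 h at 4 C; z-score combines 667 nm fluorescence of each spot with its signal to noise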
[19] = biological target: Torsin-1A-interacting protein 1 (Homo sapiens) (UniProt Q5JTV8); assay: LAP1 binders from COS7 cell lysate, primary screen, small-molecule microarray, 635/667 nm fluorescence (AID 1116); conditions: COS7-hLAP1 lysate binding, 635 nm fluorescence, higher = more signal
[20] = biological target: Alpha-bungarotoxin (Bungarus multicinctus) (UniProt P60615); assay: alpha-bungarotoxin binders on microarray, profiling panel, artefact control for SMM control protein annotation, biochemical, small-molecule microarray, Alexa647 label, 635/667 nm fluorescence (AID 1117); conditions: alpha-BTX-A647 binding fluorescence, higher = more signal
Sequence of Alpha-bungarotoxin (Bungarus multicinctus) (P60615 whole entry, looked up): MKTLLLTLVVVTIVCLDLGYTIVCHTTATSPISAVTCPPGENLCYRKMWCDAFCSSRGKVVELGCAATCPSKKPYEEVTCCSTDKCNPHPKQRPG

Sequence of Epidermal growth factor receptor (Homo sapiens) (P00533 whole entry, looked up): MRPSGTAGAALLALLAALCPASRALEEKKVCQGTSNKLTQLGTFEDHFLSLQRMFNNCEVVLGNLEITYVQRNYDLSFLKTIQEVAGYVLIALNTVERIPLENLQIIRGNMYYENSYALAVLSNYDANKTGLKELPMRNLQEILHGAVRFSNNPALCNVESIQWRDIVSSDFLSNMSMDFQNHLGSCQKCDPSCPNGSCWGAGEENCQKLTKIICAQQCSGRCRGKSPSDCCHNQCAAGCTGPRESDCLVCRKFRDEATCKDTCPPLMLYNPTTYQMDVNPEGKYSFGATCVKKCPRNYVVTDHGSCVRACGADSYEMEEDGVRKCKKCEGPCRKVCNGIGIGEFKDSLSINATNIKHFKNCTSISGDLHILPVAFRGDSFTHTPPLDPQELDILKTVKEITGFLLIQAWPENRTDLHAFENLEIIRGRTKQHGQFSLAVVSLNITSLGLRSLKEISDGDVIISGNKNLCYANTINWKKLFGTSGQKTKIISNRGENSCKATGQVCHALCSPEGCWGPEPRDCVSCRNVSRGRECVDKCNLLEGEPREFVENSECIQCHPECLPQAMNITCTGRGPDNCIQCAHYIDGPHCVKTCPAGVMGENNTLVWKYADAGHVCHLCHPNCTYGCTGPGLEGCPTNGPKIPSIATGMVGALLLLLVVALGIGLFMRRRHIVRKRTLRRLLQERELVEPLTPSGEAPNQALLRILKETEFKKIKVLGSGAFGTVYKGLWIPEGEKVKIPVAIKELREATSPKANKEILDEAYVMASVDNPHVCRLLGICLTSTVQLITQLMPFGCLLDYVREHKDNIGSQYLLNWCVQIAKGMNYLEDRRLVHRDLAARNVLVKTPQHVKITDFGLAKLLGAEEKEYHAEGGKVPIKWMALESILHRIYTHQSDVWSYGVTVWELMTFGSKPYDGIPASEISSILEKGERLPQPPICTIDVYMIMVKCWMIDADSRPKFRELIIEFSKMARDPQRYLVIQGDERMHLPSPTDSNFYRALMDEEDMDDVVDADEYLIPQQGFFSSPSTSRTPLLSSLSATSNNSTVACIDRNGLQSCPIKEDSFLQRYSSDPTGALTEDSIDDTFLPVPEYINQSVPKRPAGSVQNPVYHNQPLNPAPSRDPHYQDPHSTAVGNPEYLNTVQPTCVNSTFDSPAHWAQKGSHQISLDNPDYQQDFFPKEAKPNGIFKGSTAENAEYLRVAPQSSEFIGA
Sequence of Torsin-1A-interacting protein 1 (Homo sapiens) (Q5JTV8 whole entry, looked up): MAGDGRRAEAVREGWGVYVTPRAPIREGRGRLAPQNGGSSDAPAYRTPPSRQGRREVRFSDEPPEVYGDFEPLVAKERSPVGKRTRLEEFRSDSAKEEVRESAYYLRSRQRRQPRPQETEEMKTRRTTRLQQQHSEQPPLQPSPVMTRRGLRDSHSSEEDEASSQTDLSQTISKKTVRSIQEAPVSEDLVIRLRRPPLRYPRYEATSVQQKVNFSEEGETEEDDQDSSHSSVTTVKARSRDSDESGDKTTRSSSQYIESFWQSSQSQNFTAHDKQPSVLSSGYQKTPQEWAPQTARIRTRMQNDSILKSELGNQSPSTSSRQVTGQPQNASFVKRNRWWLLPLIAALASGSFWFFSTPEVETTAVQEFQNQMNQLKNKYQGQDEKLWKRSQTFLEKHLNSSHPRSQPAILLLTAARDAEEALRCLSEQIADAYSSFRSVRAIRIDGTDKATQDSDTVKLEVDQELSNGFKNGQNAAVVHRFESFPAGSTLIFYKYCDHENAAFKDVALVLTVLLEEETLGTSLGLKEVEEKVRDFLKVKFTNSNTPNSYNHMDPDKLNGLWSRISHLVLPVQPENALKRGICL
Sequence of Fibroblast growth factor 10 (Homo sapiens) (O15520 whole entry, looked up): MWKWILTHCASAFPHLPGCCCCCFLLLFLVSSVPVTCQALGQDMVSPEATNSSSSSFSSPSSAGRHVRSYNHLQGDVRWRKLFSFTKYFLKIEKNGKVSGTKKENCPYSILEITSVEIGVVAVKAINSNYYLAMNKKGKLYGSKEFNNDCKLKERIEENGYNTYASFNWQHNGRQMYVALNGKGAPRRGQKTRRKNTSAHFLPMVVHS
Sequence of Follistatin-related protein 3 (Homo sapiens) (O95633 whole entry, looked up): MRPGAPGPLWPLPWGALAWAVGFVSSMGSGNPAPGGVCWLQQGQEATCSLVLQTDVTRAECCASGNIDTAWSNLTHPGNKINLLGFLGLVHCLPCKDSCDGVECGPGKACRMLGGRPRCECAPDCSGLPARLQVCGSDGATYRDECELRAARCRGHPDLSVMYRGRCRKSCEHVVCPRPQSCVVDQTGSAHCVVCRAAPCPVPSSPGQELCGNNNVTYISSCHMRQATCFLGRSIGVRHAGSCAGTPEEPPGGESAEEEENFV
Sequence of Dickkopf-related protein 1 (Homo sapiens) (O94907 whole entry, looked up): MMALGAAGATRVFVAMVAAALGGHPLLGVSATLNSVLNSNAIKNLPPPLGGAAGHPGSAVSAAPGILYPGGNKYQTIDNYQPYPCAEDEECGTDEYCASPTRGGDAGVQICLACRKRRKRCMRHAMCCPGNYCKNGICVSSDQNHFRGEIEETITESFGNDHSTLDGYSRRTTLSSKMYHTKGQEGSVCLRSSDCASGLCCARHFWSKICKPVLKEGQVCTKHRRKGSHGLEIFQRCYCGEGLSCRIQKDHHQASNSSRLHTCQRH
Sequence of Left-right determination factor 2 (Homo sapiens) (O00292 whole entry, looked up): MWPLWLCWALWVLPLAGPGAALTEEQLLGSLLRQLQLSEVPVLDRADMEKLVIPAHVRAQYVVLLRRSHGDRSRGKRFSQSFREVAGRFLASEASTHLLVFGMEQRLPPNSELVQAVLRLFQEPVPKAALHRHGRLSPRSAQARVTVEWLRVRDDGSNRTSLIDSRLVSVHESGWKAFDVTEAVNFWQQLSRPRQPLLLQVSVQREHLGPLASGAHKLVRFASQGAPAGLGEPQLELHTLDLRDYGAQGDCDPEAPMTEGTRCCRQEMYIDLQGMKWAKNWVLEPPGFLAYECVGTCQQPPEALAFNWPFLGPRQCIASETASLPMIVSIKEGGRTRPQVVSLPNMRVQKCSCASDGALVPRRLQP

SMILES | composite z-score [1] | composite z-score [2] | composite z-score [3] | z-score [4] | composite z-score [5] | composite z-score [6] | composite z-score [7] | composite z-score [8] | composite z-score [9] | composite z-score [10] | composite z-score [11] | z-score [12] | composite z-score [13] | composite z-score [14] | composite z-score [15] | composite z-score [16] | composite z-score [17] | composite z-score [18] | composite z-score [19] | composite z-score [20]
COCCOC(=O)N1C(=O)[C@@]2(c3cc(C#CC4=CCCCC4)ccc31)[C@H](c1ccc(OCCO)cc1)N1[C@H](c3ccccc3)[C@H](c3ccccc3)OC(=O)[C@H]1[C@@H]2C(=O)N1CCCCCCC1 | 0.959 | 1.43 | 1.16 | -1.07 (inactive) | 1.02 | 1.33 | 0.513 | 1.46 | 1.01 | 1.7 | 0.67 | -1.13 | 0.853 | 0.643 | 0.758 | 0.267 | 1.44 | 1.33 | 1.91 | 1.9
C=CCOC(=O)[C@@H]1[C@H]2C(=O)O[C@H](c3ccccc3)[C@H](c3ccccc3)N2[C@H](c2ccc(OCCOC(=O)[C@H]3C[C@H]4C(=O)NCC(=O)N4[C@H]3c3ccc(O)cc3)cc2)[C@@]12C(=O)Nc1ccc(I)cc12 | 1.57 | 0.159 | 0.21 | 1.14 (inactive) | 0.613 | 1.35 | 0.728 | 1.02 | 0.674 | -0.0057 | 0.222 | -2.09 | 0.606 | 0.342 | -0.103 | -0.0758 | -0.294 | 0.036 | 1.27 | 1.74
COCCOC(=O)N1C(=O)[C@@]2(c3cc(C#CCNC(N)=O)ccc31)[C@H](C(=O)NC[C@H](O)c1ccccc1)[C@H]1C(=O)O[C@H](c3ccccc3)[C@H](c3ccccc3)N1[C@@H]2c1ccc(OCCO)cc1 | 1.44 | 0.398 | 0.782 | -0.204 (inactive) | 0.872 | 0.939 | 0.565 | 0.898 | 0.301 | 0.649 | 1.11 | 0.724 | 0.319 | 0.565 | 0.442 | -0.0459 | 0.13 | 1.09 | 1.47 | 0.41
CCC[C@@H]1C=C(C(=O)OCC)[C@H](c2ccccc2)N1S(=O)(=O)c1ccc(C)cc1 | 0.58 | 0.852 | 1.02 | -0.141 (inactive) | 0.977 | 1.32 | 0.623 | 1.25 | 0.117 | 0.789 | 1.04 | -1.84 | 1.06 | 1.99 | 0.409 | 0.145 | -0.195 | -0.413 | 1.69 | 1.26
CC(C)CNC(=O)[C@@H]1c2ccccc2C(=O)N(Cc2ccccc2Cl)[C@H]1c1ccc(CO)cc1 | 1.29 | 0.495 | 0.959 | 0.587 (inactive) | -0.765 | 0.729 | -0.519 | -0.644 | -1.17 | -0.114 | 1.07 | -0.249 | -1.09 | 0.0642 | -0.116 | -0.244 | -0.0813 | -0.0769 | 1.69 | -1.39
COCCOC(=O)N1C(=O)[C@@]2(c3cc(C#CCC(C(=O)OC)C(=O)OC)ccc31)[C@H](C(N)=O)[C@H]1C(=O)O[C@H](c3ccccc3)[C@H](c3ccccc3)N1[C@@H]2c1ccc(OCCO)cc1 | 1.13 | 0.271 | 0.25 | -0.517 (inactive) | 1.11 | 1.31 | 0.776 | 1.01 | 0.614 | 0.444 | 1.43 | -1.88 | 0.705 | 1.27 | -0.27 | -0.0161 | 0.184 | 0.177 | 0.775 | 1.44

From PubChem BioAssay
